# Pf growth 96h: Primary qHTS for delayed death inhibitors of the malarial parasite plastid, 96 hour incubation. P. falciparum luciferase reporter growth, 96 h. Potency, µM (titrated, usually from 28.7 µM), for the others: at the top dose activity change, negative = inhibition, actives largely listed as inhibitors. 6.9% of 320,000 active. AID 504834, 2011; note: potency is the fitted concentration of half-maximal effect; % is set by controls: 0 for no effect and ±100 for the full control effect
#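 Plates of compound plus infected erythrocytes (2% hematocrit, 0.05% parasitemia final) incubate 96 hours, 37 C, 5% CO2. Detection reagent added; reduced luminescence from the parasites' luciferase reporter flags inhibition.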
# Sm TGR block: qHTS Assay for the Inhibitors of Schistosoma Mansoni Peroxiredoxins. 3% of 360,000 active. AID 485364, 2010. purified TGR, DTNB reduction, TNB absorbance 405 nm. Potency, µM (top dose mostly 114 µM), for inactives: at the top dose activity change, negative = inhibition, most hits filed as inhibitors; note: potency is the fitted concentration of half-maximal effect; % is set by controls: 0 for no effect and ±100 for the full control effect; nearly all actives have a fitted effect of over 60% in size
#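 First, TGR (20 nM dispensed) and NADPH were mixed with compound. Second, a 15 min room-temperature incubation followed. Third, further NADPH and then DTNB were added to start the reaction. Finally, TNB absorbance was monitored kinetically.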
# HCV inhibitor: qHTS Assay for Inhibitors of Hepatitis C Virus (HCV); Huh7.5.1 HCVcc-Cre infection, luciferase reporter, 44 h; Potency, µM (top dose mostly 41.8 µM), without a hit: at the highest dose activity change, negative = inhibition, most hits filed as inhibitors; 3.4% of 340,000 active; note: potency is the fitted concentration of half-maximal effect; % is set by controls: 0 for no effect and ±100 for the full control effect
#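 1,000 cells/well; 4 h culture; + compound; + HCVcc-Cre (~0.5 moi); 44 h; luciferase substrate, RT 15 min; read 15 sec.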
# SARS PLpro yeast: qHTS of Yeast-based Assay for SARS-CoV PLP; S. cerevisiae expressing SARS-CoV PLpro, growth rescue; Potency, µM (highest dose often 32.9 µM), without a hit: top-dose activity, positive = growth rescue, usual class: activators; 0.19% of 330,000 active; AID 485353, 2010; calls by dose curve; note: potency is the fitted concentration of half-maximal effect; 0% is about no effect; nearly all actives have a fitted effect of over 55% in size
# Pf growth 48h: Primary qHTS for delayed death inhibitors of the malarial parasite plastid, 48 hour incubation | Potency, µM (highest dose often 28.7 µM), for the others: top-dose activity change, negative = inhibition, actives largely listed as inhibitors | P. falciparum luciferase growth in erythrocytes, 48 h | 5.9% of 310,000 active | AID 504832, 2011; note: potency is the fitted concentration of half-maximal effect; % is set by controls: 0 for no effect and ±100 for the full control effect
#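 Read-out is firefly luciferase luminescence from an integrated reporter in P. falciparum, so falling signal marks reduced parasite growth. Infected erythrocytes were at 2% hematocrit and 0.1% parasitemia (final) in Albumax-supplemented RPMI 1640.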
# HCMV inh: qHTS Assay for inhibitors of the human cytomegalovirus (HCMV). activity change, negative = inhibition, % at 57.5 µM. HFF cells, HCMV-luciferase reporter, 72 h; hits give low values. 4.5% of 410,000 active. AID 1259415, 2018; in the data active = activity change below about -60%; inconclusive = no clear call, values can overlap the other calls; inactive = above about -39%; note: % is set by controls: 0 for no effect and ±100 for the full control effect
#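 Inhibition of viral replication was scored as loss of reporter luminescence in HFFs infected with HCMV-luciferase (MOI 1 PFU/cell) for 72 h; compounds tested at 2 doses, normalized to buffer and Salinomycin controls.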
# An asterisk follows results filed as active; u = inconclusive; x = not tested or not shown; [ ] = another dose, or the depositor's remark. An excerpt weighted towards active compounds, which were near 15% of everything screened. Unless noted, calls come from the whole dose curve; as a rule, active = well fitted curve in the direction sought with a large enough effect; inconclusive = small, poorly fitted or top-dose-only effect, or another doubt; inactive = no such curve, though single readings can be large; an effect the other way counts as inactive or inconclusive.
SMILES,Pf growth 96h,Sm TGR block,HCV inhibitor,SARS PLpro yeast,Pf growth 48h,HCMV inh
O=[As]O[As]=O (stereo unspecified),1.9µM*,x,x,x,1.9µM*,x
CCN(c1cccc(C)c1)c1nc2ccsc2c(=O)s1,8.28µM*,-7.8%,-5.5%,-4.1%,8.2%,58.3
COc1ccc(CN2CCN(S(=O)(=O)c3ccc(F)cc3)CC2)cc1OC,x,-7.9%[11.4 µM],-24.1%,4.8%,x,-60.2*
CN1CCN(c2ccc(S(=O)(=O)N3CCCCC3)cc2NC(=O)/C=C/c2ccc(Cl)c([N+](=O)[O-])c2)CC1,5.86µM*,4.4%,u,-2.7%,2.94µM*,-79.8*
COc1ccccc1[As](=O)(O)CC(O)COc1ccc(Cl)cc1Cl (stereo unspecified),u,39.8µM*,x,8.6%,u,-18.0
COc1cccc(-c2nnc(NC(=O)c3ccc(S(=O)(=O)N4CCOCC4)cc3)o2)c1,106.0%,12.8%,12.6µM*,3.5%,u,x
CCOC(=O)C1(NC(=O)CN2C(=O)c3ccccc3C2=O)CCCC1,x,x,26.3%,x,x,-17.2
O=C(CSc1nnc(Cc2ccccc2)n1Cc1ccccc1)NCc1ccco1,10.4%,-33.0%,7.3%,-3.6%,u,u
Cn1c2ccccc2c(=O)c2ccc(C#CC3(O)CCCCC3)cc21,-61.3%,-24.2%,10µM*,-12.6%,-37.2%,u
Cc1[nH]c2ccccc2c1Cc1nnc(SCC(=O)NCc2ccco2)o1,u,15.8µM*,6.9%,8.9%,-9.1%,12.7
COc1ccccc1NC(=O)Nc1ccc(Cl)c(S(=O)(=O)Nc2ccccc2OC)c1,u,-4.8%,u,6.2%,-16.9%,3.6
O=C(Cc1ccccc1)c1ccccn1,x,x,22.9%,x,x,12.5
O=C(NC(=S)N1CCCc2ccccc21)c1ccc([N+](=O)[O-])cc1,7.38µM*,-32.7%,u,-3.5%,u,1.9
Cc1ccc(S(=O)(=O)N(C)C)cc1NC(=O)c1c(-c2c(F)cccc2Cl)noc1C,u,-7.8%,-7.1%,0.8%,11.7µM*,u
CCOc1ccc(-c2nnc(SCC(=O)NCc3ccccc3)o2)cc1,x,-2.7%,x,x,x,12.2
CN(C(=S)Nc1ccc(SC(F)F)cc1)C(c1ccccc1)c1ccccc1,u,-26.3%,u,-4.0%,9.28µM*,-72.5*
Cc1cc2cc(CNC(=O)c3cc4ccccc4o3)ccc2n1C,14.7µM*,u,x,-13.8%,11.7µM*,x
O=C(N/N=C/c1ccc(-c2cccc(C(F)(F)F)c2)o1)c1ccccc1O,-14.7%,-10.5%,0.0%,16.9%,8.28µM*,-25.0
Cc1ccc(NC(=O)C(Cc2ccccc2)NS(=O)(=O)c2ccc3c(c2)c(=O)n(C)c(=O)n3C)cc1 (stereo unspecified),x,-9.6%,x,x,x,2.9
S=C1SCN(Cc2ccccc2)CN1Cc1ccccc1,6.2%,-11.2%,-2.3%,-11.6%,u,-25.3
CC1=C(C#N)C(=O)NC(=O)/C1=C/c1ccc(-c2ccc(S(N)(=O)=O)cc2)o1,u,8.91µM*,10.9%,9.0%,4.7%,-31.1
O=C(Cc1ccccn1)N1CC(=O)N2[C@H](CO)[C@@H](c3ccc(Br)cc3)[C@H]2C1,x,x,x,x,x,-101.1*
COc1ccc(C[C@H]2CN3C(=NC[C@H]3Cc3ccccc3)N2CCNC(=O)CCC2CCCCC2)cc1,4.65µM*,-9.5%,-6.6%,0.4%,u,u
Cc1oc(-c2ccc(Cl)cc2)nc1CS(=O)CC(=O)NCCCN1CCOCC1 (stereo unspecified),u,-28.3%,5.5%,u,0.9%,-33.8
COc1ccc(NC(=O)C2CCN(S(=O)(=O)c3ccc(N4CCCC4=O)cc3)CC2)cc1OC,13.1µM*,0.1%,8.0%,1.8%,u,-27.8
SMILES,Pf growth 96h,Sm TGR block,HCV inhibitor,SARS PLpro yeast,Pf growth 48h,HCMV inh
O=C(c1ccccn1)N1CCN(c2cccc(C(F)(F)F)c2)CC1,-6.1%,8.0%,0.5%,-2.9%,20.7%,-38.1
CCOC(=O)c1cccc(NC(=O)c2cnccn2)c1,309.0%,12.0%,10.5%,-7.9%,56.0%,32.0
Cc1cccnc1-n1c(CCN2C(=O)c3ccccc3C2=O)nc2ccccc2c1=O,3.29µM*,0.6%,25.4%,11.3%,u,-29.9
COc1ccc(-n2c(SCc3ccccc3F)nc3c([nH]c4ccccc43)c2=O)cc1OC,x,8.0%,x,x,x,3.1
COc1cccc(/C=C/C(=O)c2ccc[nH]2)c1,49.5%,-5.6%,-21.8%,-22.8%,x,-86.7*
CCOc1ccc(N=C2NC(=O)C(CC(=O)Nc3ccccc3)S2)cc1 (stereo unspecified),4.6%,8.9%,-2.7%,0.8%,8.28µM*,-28.8
CC(C)=CCc1cc([C@@H]2COc3c(ccc4c3C=CC(C)(C)O4)C2)c(O)cc1O,x,x,u,x,x,-106.4*
Cn1c(=O)c2c(-c3ccccc3Cl)n(-c3cc(Cl)ccc3O)cc2n(C)c1=O,x,12.6µM*,x,x,x,-9.3
O=C(Cn1ccc(NC(=O)OCc2ccccc2)nc1=O)NCCCc1ccccc1,22.4%,-2.6%,-1.6%,1.6%,-1.1%,25.6
CC(C)(C)n1nnnc1CN1CCC(NC(=O)NC2CCCCC2)CC1,1.9%,-3.3%,0.9%,2.8%,-23.1%,-9.8
CC1(OC(=O)C2CCCC2)C(=O)C=C2C=C(c3ccsc3)N(CCc3c[nH]c4ccccc34)C=C2C1=O (stereo unspecified),13.1µM*,u,-19.2%,-0.5%,9.28µM*,x
O/N=C\c1ccccc1Oc1ccc(F)cc1,0.0%,x,-7.7%,-2.9%,16.8%,-30.1
O=C(Nc1ccc2c(c1)CCCN2C(=O)c1cccs1)c1ccccc1C(F)(F)F,x,2.1%,x,x,x,-71.5*
CC(=O)N1CCC2(CC1)CC(=O)c1cc(OCC(=O)NCc3ccc(C)cc3)ccc1O2,u,0.7%,13.0%,1.3%,u,x
CC(C)CCC[C@@H](C)[C@H]1CC[C@H]2[C@@H]3CC=C4C[C@@H](O)CC[C@]4(C)[C@H]3CC[C@]12C,13.3%,x,x,x,-2.8%,x
COc1ccc(C[C@H]2CN3C(=NC[C@@H]3Cc3ccccc3)N2C[C@H](C)NC(=O)CCC2CCCCC2)cc1,2.62µM*,-6.5%,x,0.5%,1.65µM*,x
O=c1c2ccccc2nc(/C=C/c2ccccc2F)n1-c1ccccc1O,u,0.0%,-19.9%,-6.5%,18.9%[0.00184 µM],-91.5*
Cc1cccc(-c2noc(-c3cccnc3NCc3ccccc3Cl)n2)c1,x,-7.9%,x,x,x,25.2
COc1cc2c(oc(=O)c3cc(C)cc(OC)c32)c2c(C3OC(C)C(O)C(C)(O)C3O)ccc(O)c12 (stereo unspecified),x,x,u,x,x,-68.7*
C=Cn1c(C(=O)O)cc(CC)c1-c1ccccc1,1.47µM*,0.3%,11.8%,-7.1%,7.9%,6.2

# Compound activity (PubChem)
